In all, about 5,500 compounds went through this assay and about 2,000 (36%) were called active. Not shown: some 18% with an inconclusive outcome. No stated cut-off is given here; in the data, active means normalized growth mostly below about 0.91 (no sharp cut-off); inconclusive means no clear call, values can overlap the other calls; inactive means mostly above about 0.92. This is one part of the list.
Assay: chemical genetic growth profiling, strain panel (AID 1159580);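 further: tested at 20 µM; growth read once vehicle control cultures reached saturation at 30 °C; 1 = growth at the plate median or of vehicle wells; lower values mean less growth of the strain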
Conditions: S. cerevisiae deletion strains, growth OD

Measured: normalized growth

CN(CCOc1ccc(C[C@H](Nc2ccccc2C(=O)c2ccccc2)C(=O)O)cc1)c1ccccn1
inactive: locus YAL013W, strain DEP1, active compounds read low 0.992 | locus YAL040C, strain CLN3, active compounds read low 1.09 | locus YCL061C, strain MRC1 (second series), active compounds read low 0.999 | locus YDR363W, strain ESC2, active compounds read low 0.994 | locus YER002W, strain NOP16, active compounds read low 1 | locus YGR078C, strain PAC10, active compounds read low 1.02 | locus YMR263W, strain SAP30, active compounds read low 1 | locus YMR307W, strain GAS1, active compounds read low 0.996 | locus YNL175C, strain NOP13, active compounds read low 1 | locus YNL197C, strain WHI3, active compounds read low 0.994 | locus YNL224C, strain SQS1, active compounds read low 0.992 | locus YOR083W, strain WHI5 (second series), active compounds read low 1.1 | locus YPL055C, strain LGE1, active compounds read low 1

Source: PubChem BioAssay AID1159580 (chemical genetic matrix, 2015)
